Experimental findings from PubChem BioAssay (Tox21) are described below.

The structures appear in SMILES notation. A number with no mark means an inactive call. Inconclusive results are not listed. Activity calls are given as the source filed them. Unless noted, calls follow the shape of the full dose curve.

Assay [1] can be described thus: Nuclear factor erythroid 2-related factor 2/antioxidant responsive element (Nrf2/ARE) small molecule agonists: qHTS cell viability counter screen in human keratinocytes (AID 1919968; active = well fitted curve in the direction sought with a large enough effect in the repeat runs; an effect the other way counts as inactive or inconclusive; also: nearly all actives have a fitted effect of over 55% in size). An outline of the steps: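 KeratinoSens cells (HaCaT keratinocytes stably carrying an ARE-luciferase reporter) were seeded at 1,500 cells/well and rested 5 h at 37 C/5% CO2. They were then exposed to compounds in DMSO for 23 h. Viability was read by CellTiter-Fluor fluorescence after 1 h.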

A short description of assay [2]: Nuclear factor erythroid 2-related factor 2/antioxidant responsive element (Nrf2/ARE) small molecule agonists: luciferase reporter gene qHTS assay in human keratinocytes (AID 1919969). Also: nearly all actives have a fitted effect of over 35% in size. Also: potency is read from the fitted curve at half-maximal effect. In general terms: Reporter assays use an easily measured gene product as a stand-in for the process of interest.
Assay [3] has as its target Gonadotropin-releasing hormone receptor (Homo sapiens) (UniProt P30968). The assay can be described thus: Human gonadotropin-releasing hormone receptor (GnRHR) small molecule agonists, calcium flux assay in GnRHR-HEK293 cells (AID 1920063). Also: nearly all actives have a fitted effect of over 35% in size. In outline: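 HEK293 cells stably expressing human GnRHR were plated 18 h at 37 °C, loaded with calcium dye 1 h at 37 °C, then given compound in agonist mode; fluorescence (Ex/Em 480/540) read kinetically for 3 min at 1 s intervals.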
(A change in cytosolic calcium serves as a functional read-out for many receptors and channels.)

The target of assay [4] is KiSS-1 receptor (Homo sapiens) (UniProt Q969F8). The assay can be described thus: Human kisspeptin (KISS1R) small molecule agonists, calcium flux assay in KISS1R-HEK293 cells (AID 1920064; active = well fitted curve in the direction sought with a large enough effect in the repeat runs; an effect the other way counts as inactive or inconclusive). An outline of the steps: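 HEK293 cells stably expressing human KISS1R were plated 18 h at 37 °C, loaded with calcium dye for 1 h at 37 °C, then given compound by pin tool. Fluorescence (Ex/Em 480/540) was read kinetically for 3 min.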

Assay [5] in a line: G protein-coupled receptor (GPCR) small molecule agonists, calcium flux assay: HEK293 wild type cell line counter screen (AID 1920065). An outline of the steps: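 Cells were plated and cultured 18 h at 37 C/5% CO2, then loaded with calcium dye for 1 h at 37 C. Compounds in DMSO were pin-transferred in agonist mode, and fluorescence (Ex/Em 480/540) was read kinetically for 3 min at 1 s intervals.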

A short description of assay [6]: p53 small molecule agonists, cell-based qHTS assay with human liver microsomes: qHTS cell viability counter screen (AID 1963579). Also: nearly all actives have a fitted effect of over 45% in size. In outline:
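Metabolic activation used human liver microsomes and NADPH, both 0.5 mg/mL final, over 16 hours at 37 C on p53RE-bla cells (4,000/well). Cytotoxicity measured by CellTiter-Glo luminescence, 30 min at room temperature.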
Background: In qHTS, concentration-response curves come from the screen itself.

Assay [7] can be described thus: p53 small molecule agonists, cell-based qHTS assay with rat liver microsomes: qHTS cell viability counter screen (AID 1963580). Also: nearly all actives have a fitted effect of over 45% in size. An outline of the steps: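 Intracellular ATP, by CellTiter-Glo luminescence, defines viability. HCT-116 p53RE-bla cells, 4,000 per well, were compound-treated in the presence of rat liver microsomes and NADPH for 16 h at 37 C.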
Assay [8] in a line: p53 small molecule agonists, cell-based qHTS assay: qHTS cell viability counter screen (AID 1963581). Also: nearly all actives have a fitted effect of over 45% in size. In outline: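 p53RE-bla HCT-116 cells were exposed to compounds for 16 h at 37 C; after the beta-lactamase FRET read in the same wells, CellTiter-Glo was added and luminescence (intracellular ATP) read after 30 min at room temperature.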
Assay [9] has as its target 5-hydroxytryptamine receptor 2A (Homo sapiens) (UniProt P28223). Nature of the assay: 5-hydroxytryptamine receptor 2A (HTR2A) small molecule antagonists, cell-based qHTS assay (AID 1963586). Also: nearly all actives have a fitted effect of over 45% in size. An outline of the steps:
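Antagonist-mode intracellular calcium assay: DOI (4 nM) added after 5 min compound pre-incubation at room temperature to dye-loaded HTR2A-CHO cells. Fluorescence followed for 3 min, sampled every second.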

The target is the same in assay [10]. The assay can be described thus: 5-hydroxytryptamine receptor 2A (HTR2A) small molecule agonists, cell-based qHTS assay (AID 1963587). Also: nearly all actives have a fitted effect of over 30% in size. In outline:
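Kinetic calcium-flux fluorescence (2 min, 1 sec intervals) after compound addition in agonist mode. HTR2A-CHO cells were cultured 18 h, then dye-loaded 1 h at 37 C.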

Assay [11] deals with Muscarinic acetylcholine receptor M1 (Homo sapiens) (UniProt P11229). The assay can be described thus: Cholinergic receptor muscarinic 1 (CHRM1) small molecule antagonists, cell-based qHTS assay (AID 1963588). Also: nearly all actives have a fitted effect of over 40% in size. Also: potency is read from the fitted curve at half-maximal effect. In outline:
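CHRM1-CHO calcium-flux assay, antagonist mode. Cells were seeded 18 h, dye-loaded 1 h at 37 C and given compound for 5 min at RT, then acetylcholine was added at 50nM. FDSS fluorescence was read 3 min; 15 concentrations, three runs.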

For assay [12] the target is unchanged. Nature of the assay: Cholinergic receptor muscarinic 1 (CHRM1) small molecule agonists, cell-based qHTS assay (AID 1963589). Also: nearly all actives have a fitted effect of over 35% in size. An outline of the steps:
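CHO cells stably expressing human CHRM1, seeded 18 h at 37 C/5% CO2, dye-loaded 1 h at 37 C, then given compound in agonist mode; intracellular calcium fluorescence read kinetically at 1 s intervals. Fifteen concentrations, three independent runs.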

Assay [13] can be described thus: cAMP Responsive Elements (CRE) small molecule agonists, cell-based qHTS assay (AID 1963590). In outline:
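CRE-bla HEK 293T cells in DMEM with 10% dialyzed FBS, NEAA, pyruvate and 25 mM HEPES were plated 18 h at 37 C/5% CO2, then exposed to compounds in DMSO for 3 h before LiveBLAzer B/G FRET substrate addition.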

Assay [14] has as its target Beta-2 adrenergic receptor (Homo sapiens) (UniProt P07550). Nature of the assay: Adrenergic beta2 receptor (ADRB2) small molecule antagonists, cell-based qHTS assay (AID 1963592). Also: series mostly up to about 92 µM; nearly all actives have a fitted effect of over 50% in size. An outline of the steps:
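Cells (CHO, stable ADRB2 overexpression) incubated 18-20hr at 37C; compounds added from DMSO; agonist mix (1nM isoproterenol, 100uM IBMX, 25uM Ro-20-1724) added; 0.5hr RT; d2-cAMP and anti-cAMP-cryptate added; 1hr RT; 665/615 nm read.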

The target is the same in assay [15]. Nature of the assay: Adrenergic beta2 receptor (ADRB2) small molecule agonists, cell-based qHTS assay (AID 1963593).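 Also: CHO cells stably overexpressing human ADRB2.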 An outline of the steps: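 CHO cells stably over-expressing ADRB2 were plated overnight at 37C, then dosed with compounds plus a stimulation mix containing 100uM IBMX and 25uM Ro-20-1724 for 0.5hr at room temperature. cAMP was measured by HTRF competition, 1hr.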

For assay [16], the target named is D(2) dopamine receptor (Homo sapiens) (UniProt P14416). The assay can be described thus: Dopamine D2 receptor (DRD2) small molecule agonists, cell-based qHTS assay (AID 1963594). Also: nearly all actives have a fitted effect of over 35% in size. An outline of the steps: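 cAMP accumulation in DRD2-HEK293 cells measured by HTRF after 1 h detection; compounds added 10 min before NKH477 (200nM […]) forskolin-analogue stimulation, 30 min at room temperature, with Ro20-1724 present at 0.1 mM final.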

The target is the same in assay [17]. Nature of the assay: Dopamine D2 receptor (DRD2) small molecule antagonists, cell-based qHTS assay (AID 1963595; active = well fitted inhibition curve with a large enough effect in the signal ratio in the repeat runs, with a control signal flat; the % refers to the signal ratio). In outline: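 Cells were plated and grown for 24 h at 37 °C. Ro20-1724 (0.1 mM final) went in first, then compound for 10 min. NKH477 (200 nM) with quinpirole (12 nM) followed for 30 min at RT, then HTRF detection reagents for 1 h.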
Assay [18] is described as follows: cAMP Responsive Elements (CRE) small molecule antagonists, cell-based qHTS assay (AID 1963591; active = well fitted inhibition curve with a large enough effect in the signal ratio in the repeat runs, not every such curve was filed as active; the % refers to the signal ratio). In outline: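 CRE-bla HEK293T cells were plated 18 h at 37 °C/5% CO2, pinned with compound in DMSO, then stimulated with NKH477 at 0.25 uM final for 3 h. LiveBLAzer B/G FRET substrate was added and plates incubated 2 h at room temperature.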
% is scaled to controls: 0 for no effect and ±100 for the full control effect.

Sequence of Gonadotropin-releasing hormone receptor (Homo sapiens) (P30968 whole entry, looked up): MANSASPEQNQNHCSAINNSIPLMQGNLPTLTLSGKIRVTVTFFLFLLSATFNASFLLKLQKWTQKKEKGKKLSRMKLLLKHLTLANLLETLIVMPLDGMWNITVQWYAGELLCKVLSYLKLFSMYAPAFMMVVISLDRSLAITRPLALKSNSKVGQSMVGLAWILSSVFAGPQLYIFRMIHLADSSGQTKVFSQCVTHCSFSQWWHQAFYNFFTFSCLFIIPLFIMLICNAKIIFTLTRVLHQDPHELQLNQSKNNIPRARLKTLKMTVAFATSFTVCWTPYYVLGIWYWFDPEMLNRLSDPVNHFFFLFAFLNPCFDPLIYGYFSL
Sequence of Muscarinic acetylcholine receptor M1 (Homo sapiens) (P11229 whole entry, looked up): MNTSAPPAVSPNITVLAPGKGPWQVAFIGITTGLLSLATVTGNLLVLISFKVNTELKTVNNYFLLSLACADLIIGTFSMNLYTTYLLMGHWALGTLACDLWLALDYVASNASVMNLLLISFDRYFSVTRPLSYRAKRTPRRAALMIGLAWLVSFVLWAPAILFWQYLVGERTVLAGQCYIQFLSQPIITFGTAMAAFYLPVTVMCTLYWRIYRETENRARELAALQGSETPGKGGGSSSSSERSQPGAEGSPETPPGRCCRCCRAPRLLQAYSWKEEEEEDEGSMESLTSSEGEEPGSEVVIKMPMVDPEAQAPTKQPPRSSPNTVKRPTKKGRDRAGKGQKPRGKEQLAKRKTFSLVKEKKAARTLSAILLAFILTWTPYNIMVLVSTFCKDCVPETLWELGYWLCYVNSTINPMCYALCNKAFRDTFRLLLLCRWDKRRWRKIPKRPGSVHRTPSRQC
Sequence of KiSS-1 receptor (Homo sapiens) (Q969F8 whole entry, looked up): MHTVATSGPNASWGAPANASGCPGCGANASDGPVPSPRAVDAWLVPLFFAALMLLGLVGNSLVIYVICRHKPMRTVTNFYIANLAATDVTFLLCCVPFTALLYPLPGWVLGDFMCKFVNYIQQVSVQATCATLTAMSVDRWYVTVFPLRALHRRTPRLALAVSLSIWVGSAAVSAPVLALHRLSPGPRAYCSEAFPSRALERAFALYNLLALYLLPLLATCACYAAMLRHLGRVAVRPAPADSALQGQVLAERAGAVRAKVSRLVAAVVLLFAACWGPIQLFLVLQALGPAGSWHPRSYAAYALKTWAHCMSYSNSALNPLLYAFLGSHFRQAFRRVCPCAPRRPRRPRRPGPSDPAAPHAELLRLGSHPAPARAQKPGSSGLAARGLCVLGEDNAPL
Sequence of Beta-2 adrenergic receptor (Homo sapiens) (P07550 whole entry, looked up): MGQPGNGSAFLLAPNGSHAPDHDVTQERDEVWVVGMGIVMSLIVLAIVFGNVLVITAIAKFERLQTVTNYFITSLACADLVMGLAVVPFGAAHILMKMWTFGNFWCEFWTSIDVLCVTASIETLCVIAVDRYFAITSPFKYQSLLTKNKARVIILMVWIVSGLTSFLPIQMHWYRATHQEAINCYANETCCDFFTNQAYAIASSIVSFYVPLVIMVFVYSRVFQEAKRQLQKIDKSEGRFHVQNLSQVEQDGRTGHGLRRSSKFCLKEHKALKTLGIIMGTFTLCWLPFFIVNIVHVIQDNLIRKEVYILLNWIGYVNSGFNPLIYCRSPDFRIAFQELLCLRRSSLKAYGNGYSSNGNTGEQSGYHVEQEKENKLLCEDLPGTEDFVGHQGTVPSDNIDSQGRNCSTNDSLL
Sequence of D(2) dopamine receptor (Homo sapiens) (P14416 whole entry, looked up): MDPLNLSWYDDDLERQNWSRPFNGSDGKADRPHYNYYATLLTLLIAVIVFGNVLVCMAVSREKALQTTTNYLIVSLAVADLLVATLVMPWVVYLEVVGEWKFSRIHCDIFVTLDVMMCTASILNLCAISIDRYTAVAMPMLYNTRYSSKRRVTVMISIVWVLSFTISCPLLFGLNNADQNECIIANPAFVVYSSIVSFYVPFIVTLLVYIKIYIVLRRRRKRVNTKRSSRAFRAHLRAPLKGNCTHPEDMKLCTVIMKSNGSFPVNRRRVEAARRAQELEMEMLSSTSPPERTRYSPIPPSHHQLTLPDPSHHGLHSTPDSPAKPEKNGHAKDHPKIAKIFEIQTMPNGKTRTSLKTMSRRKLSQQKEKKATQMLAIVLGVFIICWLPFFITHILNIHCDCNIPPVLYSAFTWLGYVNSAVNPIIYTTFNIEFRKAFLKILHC
Sequence of 5-hydroxytryptamine receptor 2A (Homo sapiens) (P28223 whole entry, looked up): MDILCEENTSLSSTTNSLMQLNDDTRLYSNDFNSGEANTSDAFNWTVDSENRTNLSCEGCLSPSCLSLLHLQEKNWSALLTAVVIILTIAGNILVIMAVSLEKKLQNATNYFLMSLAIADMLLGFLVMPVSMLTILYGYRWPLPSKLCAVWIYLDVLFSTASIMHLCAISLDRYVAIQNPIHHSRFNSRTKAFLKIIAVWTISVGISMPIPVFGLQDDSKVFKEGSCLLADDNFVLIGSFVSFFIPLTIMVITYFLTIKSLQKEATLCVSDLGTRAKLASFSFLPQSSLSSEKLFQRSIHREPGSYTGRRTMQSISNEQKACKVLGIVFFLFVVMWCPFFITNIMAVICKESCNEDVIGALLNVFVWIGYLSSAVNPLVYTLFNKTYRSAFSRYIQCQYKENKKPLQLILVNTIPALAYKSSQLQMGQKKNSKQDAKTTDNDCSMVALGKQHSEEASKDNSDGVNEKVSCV

As for `CC(C)(C)OC(=O)c1ccc(O)cc1`, the Potency entry in assay [1], in assay [3], in [4], in assay [5], in assay [6] and in assay [7] was “inactive” in each case. For the same molecule, the Potency entry in assay [8], in assay [9], in assay [10], in [11], in assay [12] and in [13] was “inactive” throughout. The Potency result in assay [14], in [15], in assay [16] and in [17] was “inactive” in each case. Also, the Potency in assay [2] was 61.1 µM (active).

Turning to `O=C(Cl)c1ccc([N+](=O)[O-])cc1`, the Potency result in assay [1], in [2], in [3], in [4], in [5] and in assay [6] was “inactive” throughout. The Potency result in assay [7], in assay [8], in assay [9], in assay [10], in assay [11] and in assay [12] was “inactive” each time. Moreover, the Potency result in assay [13], in assay [18], in assay [14], in assay [16] and in assay [17] was “inactive” each time.

Regarding `c1ccc(-c2ccc(-c3ccccc3)cc2)cc1`, the activity change, negative = cytotoxicity is 1.35% [at 19 µM] in [1], 5.03% [at 13.5 µM] in assay [6], -3.67% [at 13.5 µM] in [7] and -12.2% [at 13.5 µM] in [8]. In addition, the activity, positive = activation in assay [2] was 16.6% [at 19 µM]. The activity change in assay [3] was 1.83% [at 11.8 µM, hits give high values]. The activation was 1.85% [at 15.8 µM] in assay [4]; 0.1% [at 11.8 µM] in assay [5]; 13.6% [at 15.9 µM] in [10]; 0.405% [at 15.8 µM] in [12]; -0.166% [at 19 µM] in [13]; 2.85% [at 19 µM] in assay [16]. Moreover, the values for the activity, negative = inhibition in assay [9] and in [11] were -2.25% [at 12.7 µM] and 9.45% [at 12.6 µM], respectively. Besides, the activity change, negative = inhibition was -3.34% [at 18.9 µM] in assay [18], 0.791% [at 19 µM] in assay [14] and 0.516% [at 18.9 µM] in assay [17].

With `Cc1c(C)c2c(c(C)c1OC(=O)c1cccnc1)CC[C@@](C)(CCC[C@H](C)CCC[C@H](C)CCCC(C)C)O2`, the Potency result in [1], in [2], in assay [3], in assay [4], in assay [5] and in [6] was “inactive” throughout. The Potency entry in assay [7], in assay [8], in assay [9], in [10], in [11] and in [12] was “inactive” throughout. Moreover, the Potency entry in assay [13], in assay [18], in [15], in assay [16] and in assay [17] was “inactive” throughout.

For `FC(F)(Cl)C(F)(Cl)Cl`, the Potency entry in [1], in [2], in assay [3], in assay [4], in assay [5] and in [6] was “inactive” throughout. Further, the Potency entry in assay [7], in [8], in assay [9], in assay [10], in assay [11] and in assay [12] was “inactive” throughout. In addition, the Potency result in [13], in [14], in assay [16] and in [17] was “inactive” throughout.

As for `OC(C#CCN1CCCC1)(c1ccccc1)c1ccccc1`, the Potency entry in [1], in [2], in assay [3], in [4], in [5] and in assay [6] was “inactive” throughout. Moreover, the Potency result in [7], in assay [8], in assay [9], in [10], in assay [12] and in assay [13] was “inactive” each time. Further, the Potency result in assay [18], in assay [14], in assay [16] and in [17] was “inactive” in each case. The Potency in assay [11] was 0.0065 µM (active).

On to `OCCC1CCCCN1` (stereo not drawn), for which the Potency entry in [1], in assay [2], in assay [3], in assay [4], in assay [5] and in [6] was “inactive” throughout. Also, the Potency entry in assay [7], in assay [8], in assay [9], in [10], in assay [11] and in assay [12] was “inactive” in each case. In addition, the Potency entry in assay [13], in [18], in assay [14] and in assay [17] was “inactive” throughout.

In the case of `CCCNC(C)(C)COC(=O)c1ccccc1`, the Potency entry in assay [1], in assay [2], in assay [3], in assay [4], in [5] and in [6] was “inactive” each time. The Potency entry in [7], in [8], in assay [9], in assay [10], in assay [11] and in assay [12] was “inactive” in each case. Besides, the Potency result in assay [13], in assay [18], in assay [14] and in assay [17] was “inactive” throughout.
